The campaign covered roughly 4,300 compounds. About 60 (1%) were called active.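 Rule for the calls: active = inhibition of labelled peptide binding to the formyl peptide receptor of at least 65%; inactive = the rest.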 Only a selection was taken, and actives are over-represented in it overall.
The molecules below were run against fMet-Leu-Phe receptor (Homo sapiens) (UniProt P21462) (assay: small-molecule ligands of human FPR – U937-FPR cells, fMLFK-FITC, flow cytometry, primary screen (AID 362;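 for inhibition: plate controls were buffer control wells for no effect and unlabeled fMLFF blocking peptide for full effect; higher means less cell fluorescence so more probe displaced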)). Settings: fMLFK-FITC displacement; active compounds read high, concentration not given here.
Chain of fMet-Leu-Phe receptor (Homo sapiens) (P21462 whole entry, looked up): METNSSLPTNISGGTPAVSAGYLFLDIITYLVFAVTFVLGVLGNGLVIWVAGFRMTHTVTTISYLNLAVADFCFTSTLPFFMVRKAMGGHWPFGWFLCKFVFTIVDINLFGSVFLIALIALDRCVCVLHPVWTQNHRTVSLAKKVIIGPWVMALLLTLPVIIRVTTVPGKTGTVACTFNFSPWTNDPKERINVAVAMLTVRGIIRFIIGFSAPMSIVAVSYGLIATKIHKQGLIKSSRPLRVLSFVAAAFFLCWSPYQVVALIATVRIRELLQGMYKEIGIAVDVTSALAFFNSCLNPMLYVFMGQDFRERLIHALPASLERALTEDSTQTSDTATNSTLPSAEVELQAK

inhibition, inactive:
CCC(C)C(NC(=O)C(CC(=O)OCc1ccccc1)NC(=O)OC(C)(C)C)C(=O)NC(Cc1ccccc1)C(N)=O (stereo not drawn), CCCOc1cc(OCCC)c2c3c(c(=O)oc2c1)CCCC3 7.1%, CNC(=O)C1CCC(CNS(=O)(=O)c2ccc(NC(C)=O)cc2)CC1 (stereo not drawn), CC(C)C(C(=O)Nc1nccs1)N1C(=O)c2ccccc2C1=O (stereo not drawn) 17.3%, CCOC(=O)Oc1ccc2c(=O)c(-c3ccccc3OC)c(C(F)(F)F)oc2c1 36.6%, CCc1cc2c(=O)c(-c3nc4ccccc4n3C)c(C(F)(F)F)oc2cc1O, O=C(NC1(C(F)(F)F)C(=O)Nc2c1c(=O)[nH]c(=O)n2-c1ccc(F)cc1)c1ccccc1Cl (stereo not drawn) 11%, N#CC1=C(SCC(=O)Nc2ccc(Cl)cc2)NC(=O)C(C#N)C12CCCCC2 (stereo not drawn) 52.1%, CCOC(=O)C1=C(C)C2C3C(=O)N(c4cccc5ccccc45)C(=O)C3C1(C)C1C(=O)N(c3cccc4ccccc34)C(=O)C21 (stereo not drawn) 13.4%, CCCCN(C)Cc1c(O)ccc2c3c(c(=O)oc12)CCC3 9.8%, O=C(C1CCC(CNS(=O)(=O)c2ccc(Br)s2)CC1)N1CCC(Cc2ccccc2)CC1 (stereo not drawn), COC(=O)c1c(-c2cc(C)ccc2C)csc1NC(=O)C1CCCCC1C(=O)O (stereo not drawn) 40.4%, COc1ccc(N(CC(=O)N2CC3CC(C2)c2cccc(=O)n2C3)S(=O)(=O)c2c(C)noc2C)cc1 (stereo not drawn), CCOCCOC(=O)C1=C(C)NC2=C(C(=O)C(C(=O)OC)C(C)C2)C1c1ccc(OC)c(O)c1 (stereo not drawn) 23.5%, CCCOCCOC(=O)C1=C(C)NC2=C(C(=O)C(C(=O)OC)C(C)C2)C1c1ccc(C)o1 (stereo not drawn) 53.7%, O=C(CSc1c2c(nc3ccccc13)CCCC2)Nc1ccc2c(c1)OCCO2, CC(=O)N1CCCc2cc(S(=O)(=O)NC(C(=O)Nc3nc4ccc(C)cc4s3)C(C)C)ccc21 (stereo not drawn), CC1CCc2c(sc(NC(=O)C3CCCCC3C(=O)O)c2C(=O)OC(C)C)C1 (stereo not drawn) 3%, CCCN(CCC)Cc1c(O)ccc2c(=O)c(Oc3cc(C)cc(C)c3)c(C(F)(F)F)oc12 17.9%, C=C(C)Cn1c(SCC(=O)c2ccccc2)nc2c(c1=O)C1(CCCC1)Cc1ccccc1-2, CCN(CCCNC(=O)Cn1cnc2sc(C)c(S(=O)(=O)N3CCC(C)CC3)c2c1=O)c1cccc(C)c1, COCCOC(=O)C1=C(C)NC2=C(C(=O)C(C(=O)OC)C(C)C2)C1c1ccc(N(C)C)cc1 (stereo not drawn) 64%, CCOc1ccc2c(=O)c(Oc3ccccc3)c(C(F)(F)F)oc2c1, Cc1ccc(C(=O)C2=C(N)OC3=C(C(=O)CC(C)(C)C3)C2c2ccccc2Cl)cc1 (stereo not drawn), CCCOc1ccc(C2NC(=O)NC(C)=C2C(=O)OCC(C)CCC)cc1 (stereo not drawn), CCCCN(C)Cc1c(O)ccc2c(=O)c(-c3ccccc3OC)c(C(F)(F)F)oc12 3.4%, CCOCCOC(=O)C1=C(C)NC2=C(C(=O)C(C(=O)OC)C(C)C2)C1c1ccc(N(C)C)cc1 (stereo not drawn) 31.5%, O=C(O)c1cccc(N2C(=O)C3C4CCC(C4)C3C2=O)c1 (stereo not drawn) 31.6%, COc1cc(C2C(C(=O)OC3CCCC3)=C(C)NC3=C2C(=O)CC(c2ccc(Cl)cc2)C3)ccc1OC(C)=O (stereo not drawn) 8.8%, COc1cc(C2C(C(=O)OC3CCCCC3)=C(C)NC3=C2C(=O)CC(c2ccc(Cl)cc2)C3)ccc1OC(C)=O (stereo not drawn) 7%, CCOCCOC(=O)C1=C(C)NC2=C(C(=O)C(C(=O)OC)C(C)C2)C1c1cccc(Cl)c1 (stereo not drawn) 30.9%, Cc1ccn2c(NC(=O)C(C)(C)Oc3ccc(Cl)cc3)c(-c3cccs3)nc2c1 6%, CC(=O)Oc1ccc2c(=O)c(Oc3cc(C)cc(C)c3)c(C(F)(F)F)oc2c1 9.4%, O=C(O)c1ccc([N+](=O)[O-])c2c1NC(C(=O)O)C1CC=CC21 (stereo not drawn), COc1c(OC(C)=O)ccc(C2Nc3ccc4ccccc4c3C3=C2C(=O)CC(C)(C)C3)c1[N+](=O)[O-] (stereo not drawn), CCOc1cc2c(C(=O)N3CCN(c4ccccn4)CC3)cn(CC(C)C)c(=O)c2cc1OCC 3.9%, CC(C)c1nnc(NC(=O)C(C(C)C)N2C(=O)c3ccccc3C2=O)s1 (stereo not drawn) 36.6%, CC(C)(C)c1cc(Nc2ccccc2[N+](=O)[O-])cc(C(C)(C)C)c1O 20.9%, CCOc1cc(C2C3=C(CC(C)(C)CC3=O)OC3=C2C(=O)CC(C)(C)C3)ccc1OC(=O)c1cccc(OC)c1, CC(C)CCn1c(CN2CCN(C(c3ccccc3)c3ccccc3)CC2)nc2c1c(=O)n(C)c(=O)n2C, COc1cc2c(C(=O)O)cn(CC(C)C)c(=O)c2cc1OC, O=C(O)C1C2C=CC(C2)C1C(=O)NCC1CCCO1 (stereo not drawn) 2.4%, CCOc1ccc(C2C(C(=O)OC3CCCCC3)=C(C)NC3=C2C(=O)CCC3)cc1OC (stereo not drawn) 20.2%, CCOC(=O)c1c(NC(=O)C2C3C=CC(C3)C2C(=O)O)sc2c1CCCCCC2 (stereo not drawn) 16.4%, CC1(C)CC(=O)C2=C(C1)OC(N)=C(C#N)C2c1ccc(Cl)cc1 (stereo not drawn) 7.6%, COc1ccc(C2/C(=C(\O)c3ccc(F)cc3)C(=O)C(=O)N2CCCCCC(=O)O)c(OC)c1 (stereo not drawn) 23.3%, CCOC(=O)c1c(-c2ccc(C)cc2)csc1NC(=O)C1CCCCC1C(=O)O (stereo not drawn) 15.5%, Cc1cc(C)c(S(=O)(=O)NCC2CCC(C(=O)NCC3CCCO3)CC2)c(C)c1 (stereo not drawn), O=c1oc2cc(O)ccc2c2c1CCCC2, COc1cc(C2NC(=O)NC(C)=C2C(=O)OC2CCCCCC2)ccc1O (stereo not drawn), CCOC(=O)C1CCC(CN(Cc2cccc(Br)c2)S(=O)(=O)c2cccc(C(F)(F)F)c2)CC1 (stereo not drawn), O=C(CCCCCn1c(SCC(=O)NCc2ccccc2)nc2ccccc2c1=O)NCc1ccco1 3.6%, CC1(C)CC(=O)C2=C(C1)Nc1[nH]n(-c3ccccc3)c(=O)c1C2c1ccc(F)cc1 (stereo not drawn) 47.8%, COc1ccc(C2C(C(=O)OC3CCCC3)=C(C)NC3=C2C(=O)CCC3)c(OC)c1OC (stereo not drawn), CCCOC(=O)c1c(NC(=O)C2CCCCC2C(=O)O)sc2c1CCC(C)C2 (stereo not drawn) 23.4%, COc1ccc(C2NC(=O)NC(C)=C2C(=O)OC2CCCCCC2)cc1 (stereo not drawn), CCOC(=O)c1cc2c(=O)n3ccccc3nc2n(CC(C)C)c1=NC(=O)c1ccccc1OCC, CCCCNC(=O)c1cn(CC(C)C)c(=O)c2c1c1ccccc1n2C, CCCN(CCC)Cc1c(O)ccc2c(=O)c(Oc3ccc(OC)cc3)c(C(F)(F)F)oc12, CCN(Cc1ccccc1)Cc1c(O)ccc2c(=O)c(Oc3ccc(OC)cc3)c(C(F)(F)F)oc12, CCOC(=O)C1CCC(CN(Cc2ccc(Cl)cc2)S(=O)(=O)c2ccc([N+](=O)[O-])cc2)CC1 (stereo not drawn), COc1cc2c(C(=O)N(C)c3cccc(Cl)c3)cn(CC(C)C)c(=O)c2cc1OC, CCOc1ccc(C2C(C#N)=C(N)OC3=C2C(=O)CC(C)(C)C3)cc1 (stereo not drawn) 15.2%, O=C(O)CSc1nc(-c2ccccc2)nc2c1CCCC2, Cc1ccccc1C(=O)NC1(C(F)(F)F)C(=O)Nc2c1c(=O)[nH]c(=O)n2-c1ccc(F)cc1 (stereo not drawn) 12.2%, Cc1sc2ncn(CC(=O)NCc3cccnc3)c(=O)c2c1S(=O)(=O)N1CCC(C)CC1, CCOc1ccc(C2C(C(=O)OCCOC(C)C)=C(C)NC3=C2C(=O)C(C(=O)OC)C(C)C3)cc1 (stereo not drawn) 39.6%, CCCCNC(=O)C1CCN(S(=O)(=O)N(CC(C)C)CC(C)C)CC1, COc1cc2c(C(=O)NCCc3ccc(Cl)cc3)cn(CC(C)C)c(=O)c2cc1OC, Cc1cc(NC(=O)CSc2nc3ccccc3c(=O)n2CC2CCC(C(=O)NCCc3ccccc3)CC2)no1 (stereo not drawn)

inhibition, active:
CCOC(=O)c1c(-c2ccc(C)cc2C)csc1NC(=O)C1CCCCC1C(=O)O (stereo not drawn) 94.2%, CC(C)C(C(=O)O)N1C(=O)/C(=C/c2ccccn2)SC1=S (stereo not drawn) 90.2%, CC1CCC(C(C)C)C(OCC(O)CN2CCC(CN3C(=O)c4cccc5cccc(c45)C3=O)CC2)C1 (stereo not drawn) 93.4%, N#CC1=C(SCC(=O)Nc2ccc(Br)cc2)NC(=O)C(C#N)C12CCCCC2 (stereo not drawn) 79.2%, CCOc1cc(C2C(C(=O)OC3CCCCCC3)=C(C)NC3=C2C(=O)CCC3)cc([N+](=O)[O-])c1O (stereo not drawn) 66.4%, CC(C)C(C(=O)O)n1c(O)c(C2=c3ccccc3=NC2=O)sc1=S (stereo not drawn) 106%, COc1ccc(OC)c(C2/C(=C(\O)c3ccc(F)cc3)C(=O)C(=O)N2CCCCCC(=O)O)c1 (stereo not drawn) 84.5%, CC(=O)Oc1ccc2c(=O)c(Oc3ccccc3)c(C(F)(F)F)oc2c1 97.6%, COc1ccc(OC)c(C2/C(=C(/O)c3ccc(C)cc3)C(=O)C(=O)N2CC(C)C)c1 (stereo not drawn) 86.7%, CCOC(=O)c1c(NC(=O)C2C3CCC(C3=C(C)C)C2C(=O)O)sc2c1CCCCCCC2 (stereo not drawn) 95.1%, Cc1ccc(C2C3=C(CC(C)(C)CC3=O)Nc3[nH]n(-c4ccccc4)c(=O)c32)cc1 (stereo not drawn) 65.6%, COc1cccc(C(=O)Oc2ccc(C(C3=C(O)CC(C)(C)CC3=O)C3=C(O)CC(C)(C)CC3=O)cc2OC)c1 86.9%, CCCCOc1cc(OCCCC)c2c3c(c(=O)oc2c1)CCC3 92.8%, CCOc1cc2c(C(=O)O)cn(CC(C)C)c(=O)c2cc1OCC 70%, O=C(CSc1nc(-c2ccccc2)nc2c1CCCC2)N1CCCCC1 86.8%, CCOc1ccc(C2C3=C(CC(C)(C)CC3=O)Nc3[nH]n(-c4ccccc4)c(=O)c32)cc1 (stereo not drawn) 76%, CC1(C)CC(=O)C(C(c2ccc(Br)cc2)C2C(=O)CC(C)(C)CC2=O)C(=O)C1 74.7%, CC1(C)CC(=O)C(C(c2ccc3ccccc3c2)C2C(=O)CC(C)(C)CC2=O)C(=O)C1 80.9%
